Results filed as inconclusive are left out. A number with no mark means an inactive call. Calls of active or inactive are those of the source. Calls follow the shape of the full dose curve.
Assay: qHTS assay for small molecules that induce genotoxicity in human embryonic kidney cells expressing luciferase-tagged ATAD5 - cell viability (AID 651634); also: nearly all actives have a fitted effect of over 25% in size
Conditions: HEK293T ATAD5-luc cells viability, CellTiter-Fluor, 15.5 h; series mostly up to 83.3 µM; activity, negative = cytotoxicity: at the top concentration
Description: National Center for Advancing Translational Sciences [NCATS]
NIH Chemical Genomics Center [NCGC]
U.S. Environmental Protection Agency [EPA]
National Institutes of Environmental Health Sciences [NIEHS]
National Toxicology Program [NTP]
U.S. Food and Drug Administration [FDA]
Enhanced Level of Genome Instability Gene 1 (ELG1; human ATAD5) protein levels increase in response to various types of DNA damage. Using a luciferase reporter-gene tagged with ElG1, a cell-based assay [developed by Kyungjae Myung, NHGRI, NIH] was used to measure the induction of ATAD5 in human embryonic kidney cells (HEK293T). So, increase in luciferase activity can be used to identify the compounds that cause genetic stress. In addition to genotoxicity, these cells were also used to test for cytotoxicity by measuring the protease activity within live cells.
Tox21 Assay Protocol Summary:
For cytotoxicity screening, 2,000 cells in 5 uL/well were dispensed into white, solid-bottom 1536-well plates using a Multidrop Combi (Thermo Scientific) dispenser. Following transfer of 23 nL compound or DMSO vehicle by a pin tool, the plates were incubated 15.5 hr at 37C and 5% CO2. 1 ul CellTiter-Fluor reagent (Promega, Madison, WI) was then added to each plate and following 30 min incubation at 37C, fluorescence intensity was quantified on a ViewLux CCD-based plate reader.
In the case of `Cc1cccc(C(=O)O)c1O`, the “activity, negative = cytotoxicity” value is reported as 10.2%. In the case of `c1ccsc1`, the “activity, negative = cytotoxicity” value is reported as 3.44%. In the case of `OC1CCCc2ccccc21` (stereo not given), the “activity, negative = cytotoxicity” value is reported as -6.92% [at 95.3 µM]. For `CCC(=O)OC(=O)CC`, the “activity, negative = cytotoxicity” value was 9.61%. With `COc1ccc(-c2coc3cc(O)ccc3c2=O)cc1` the “activity, negative = cytotoxicity” value was 5.22%. With `Cc1cc(-c2ccc(N=Nc3cc(S(=O)(=O)O)c4ccccc4c3N)c(C)c2)ccc1N=Nc1cc(S(=O)(=O)O)c2ccccc2c1N` the “activity, negative = cytotoxicity” value was -19.1% [at 95.3 µM]. In the case of `CNC(=O)c1ccccc1Sc1ccc2c(/C=C/c3ccccn3)n[nH]c2c1`, the Potency is reported as 13.3 µM (active). With `CC1(C)CC(O)CC(C)(C)N1` the “activity, negative = cytotoxicity” value was 13.1% [at 95.3 µM]. With `CCC(=O)C(=O)CC` the “activity, negative = cytotoxicity” value was 17.3% [at 95.3 µM]. In the case of `C#CC1(O)CC[C@H]2[C@@H]3CCC4=CCCC[C@@H]4[C@H]3CC[C@@]21C` (stereo not given in full), the “activity, negative = cytotoxicity” value is reported as -1.74% [at 39.1 µM]. For `Nc1ccc(Oc2ccc(Cl)cc2)cc1`, the “activity, negative = cytotoxicity” value was 17.8%. For `Nc1nc2c(ncn2COCCO)c(=O)[nH]1`, the “activity, negative = cytotoxicity” value was -7.76% [at 39.1 µM]. For `Nc1ccc(C(=O)O)c(O)c1`, the “activity, negative = cytotoxicity” value was 12.9%. With `O=C(O)c1cc(N=Nc2ccc([N+](=O)[O-])cc2)ccc1O` the Potency was 53.5 µM (active). For `CC[N+](CC)(CC)CCOc1ccc(/C=C/c2ccccc2)cc1`, the Potency was “inactive”. For `O=C1CCc2cc(OCCCCc3nnnn3C3CCCCC3)ccc2N1`, the “activity, negative = cytotoxicity” value was 13%. With `CCCCOC(=O)CC` the “activity, negative = cytotoxicity” value was 12.3%. For `OC1CCC(C2CCCCC2)CC1` (stereo not given), the “activity, negative = cytotoxicity” value was 11.5%. For `CCC(C)(CCC(C)C)C(=O)[O][Sn]([CH3])([CH3])[O]C(=O)C(C)(CC)CCC(C)C` (stereo not given), the “activity, negative = cytotoxicity” value was 7.58%. In the case of `O=C1OC2(c3ccc(O)cc3Oc3cc(O)ccc32)c2ccc(N=C=S)cc21`, the “activity, negative = cytotoxicity” value is reported as 176% [at 95.3 µM]. With `CN1CCN2c3ccccc3Cc3ccccc3C2C1` (stereo not given) the “activity, negative = cytotoxicity” value was 7.26%. With `CCOc1ccc2ccccc2c1C(=O)N[C@@H]1C(=O)N2[C@@H]1SC(C)(C)[C@@H]2C(=O)O` the “activity, negative = cytotoxicity” value was 3.84% [at 39.1 µM]. For `CC[N+](CC)(CC)CCOC(=O)C(C1CCCC1)C1CCCC1`, the “activity, negative = cytotoxicity” value was 5.39%. In the case of `CCCCC(CC)CN1CN(CC(CC)CCCC)CC(C)(N)C1` (stereo not given), the “activity, negative = cytotoxicity” value is reported as -9.32% [at 39.1 µM]. For `O=S(=O)(O)c1ccc(Nc2nc(Nc3ccc(/C=C/c4ccc(Nc5nc(Nc6ccc(S(=O)(=O)O)cc6)nc(N(CCO)CCO)n5)cc4S(=O)(=O)O)c(S(=O)(=O)O)c3)nc(N(CCO)CCO)n2)cc1`, the “activity, negative = cytotoxicity” value was 83.5%. In the case of `CN(C)C(=O)COC(=O)Cc1ccc(OC(=O)c2ccc(N=C(N)N)cc2)cc1`, the “activity, negative = cytotoxicity” value is reported as 8.9%. In the case of `CCN(CC)C(=O)c1cc(S(=O)(=O)Cc2ccccc2)c(N2CCC(c3ccccc3)CC2)cc1N(CC)CCN(C)C`, the Potency is reported as 29.8 µM (active). With `CC(C)OC(=O)C(O)(CC(=O)O)CC(=O)O` the “activity, negative = cytotoxicity” value was 12.6%. In the case of `CCCCOC(=O)CO`, the “activity, negative = cytotoxicity” value is reported as 18.9%. For `CC(C(=O)O)c1ccc2c(c1)[nH]c1ccc(Cl)cc12` (stereo not given), the “activity, negative = cytotoxicity” value was 11.6%. For `CCCCN(CCCC)CC(O)c1cc(Cl)cc2c1-c1ccc(Cl)cc1/C2=C/c1ccc(Cl)cc1` (stereo not given), the “activity, negative = cytotoxicity” value was -20.9%. With `C=Cc1ccccc1C=C` the “activity, negative = cytotoxicity” value was 12.1% [at 260 µM]. In the case of `CCc1ccc(Br)cc1`, the “activity, negative = cytotoxicity” value is reported as 9.59% [at 95.3 µM]. With `Cc1ccc(C)cc1` the “activity, negative = cytotoxicity” value was 7.65%. With `Cc1c(F)c(N2CCNC(C)C2)cc2c1c(=O)c(C(=O)O)cn2C1CC1` (stereo not given) the “activity, negative = cytotoxicity” value was -3.84%. In the case of `Clc1ccnc(Cl)n1`, the “activity, negative = cytotoxicity” value is reported as 11.1% [at 95.3 µM]. In the case of `S=c1nccc[nH]1`, the “activity, negative = cytotoxicity” value is reported as 10.6%. In the case of `NC(=O)c1cccc([N+](=O)[O-])c1`, the “activity, negative = cytotoxicity” value is reported as -11.6%. In the case of `Clc1sc(Cl)c(Cl)c1Cl`, the “activity, negative = cytotoxicity” value is reported as 4.86%. In the case of `FC(F)(F)c1cccc(Cl)c1`, the “activity, negative = cytotoxicity” value is reported as 14.5%.

— PubChem BioAssay (Tox21)
% is scaled to controls: 0 for no effect and ±100 for the full control effect; potency is read from the fitted curve at half-maximal effect.
